# Source: article PMC7862700, “An all-to-all approach to the identification of sequence-specific readers for epigenetic DNA modifications on cytosine”
# Assays:
# Experiment in all cases: DAPPL (digital affinity profiling via proximity ligation, sequencing); 10 mM Tris-HCl pH 7.5, 50 mM NaCl, 1 mM DTT, 4% glycerol, room temperature, 30 min; GST-TFs on glutathione beads, 16-mer random dsDNA library, 0.1% formaldehyde crosslink after washing; high values mean tight binding
# Conditions in all cases: protein: recombinant; tags: N-terminal GST; dsDNA, one strand shown
# [1] = biological target: T1, ERF (Homo sapiens, UniProt P50548 1-548)
# T1 sequence: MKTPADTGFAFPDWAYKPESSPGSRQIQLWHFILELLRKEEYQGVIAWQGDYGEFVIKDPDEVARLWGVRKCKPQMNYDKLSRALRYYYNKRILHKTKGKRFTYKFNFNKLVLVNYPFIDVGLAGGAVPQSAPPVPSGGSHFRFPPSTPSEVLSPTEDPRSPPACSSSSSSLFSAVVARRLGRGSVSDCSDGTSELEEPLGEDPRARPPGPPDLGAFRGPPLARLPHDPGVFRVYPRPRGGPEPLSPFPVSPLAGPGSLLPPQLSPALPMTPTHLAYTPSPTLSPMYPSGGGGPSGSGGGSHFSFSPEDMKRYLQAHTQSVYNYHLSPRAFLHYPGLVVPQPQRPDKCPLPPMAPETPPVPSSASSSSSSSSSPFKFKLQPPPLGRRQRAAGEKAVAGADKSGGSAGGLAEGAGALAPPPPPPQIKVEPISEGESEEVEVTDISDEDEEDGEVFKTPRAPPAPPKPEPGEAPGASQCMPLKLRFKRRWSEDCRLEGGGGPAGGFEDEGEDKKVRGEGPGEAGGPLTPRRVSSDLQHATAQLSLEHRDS
# Summary of the method: (§1)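 After expression in yeast as GST fusions, human transcription factors were bound to glutathione beads, DNA-barcoded and mixed with a tag-only sample. The pools were incubated with 200 nmole of a 16-mer random double-stranded DNA library in Tris/NaCl/DTT/glycerol buffer (30 min, room temperature), washed and crosslinked with 0.1% formaldehyde. Proximity ligation with BsaI/T4 ligase ran for 1 h at 37 °C, before PCR amplification and sequencing on an Illumina NextSeq500. Binding signal is a hexamer's read frequency for a factor divided by its frequency for the tag-only sample.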
# [2] = biological target: T2, ETV3L (Homo sapiens, UniProt Q6ZN32 1-361)
# T2 sequence: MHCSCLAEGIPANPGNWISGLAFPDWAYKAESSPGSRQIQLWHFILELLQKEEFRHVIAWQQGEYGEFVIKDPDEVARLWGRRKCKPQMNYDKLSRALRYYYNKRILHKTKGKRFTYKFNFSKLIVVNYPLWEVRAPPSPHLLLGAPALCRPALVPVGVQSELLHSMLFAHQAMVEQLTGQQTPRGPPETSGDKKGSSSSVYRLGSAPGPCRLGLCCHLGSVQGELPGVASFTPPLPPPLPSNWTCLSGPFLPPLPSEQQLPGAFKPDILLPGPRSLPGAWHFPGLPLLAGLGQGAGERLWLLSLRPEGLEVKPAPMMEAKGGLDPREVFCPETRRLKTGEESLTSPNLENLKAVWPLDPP
# Summary of the method: as §1
# [3] = biological target: T3, ETS2 (Homo sapiens, UniProt P15036 1-469)
# T3 sequence: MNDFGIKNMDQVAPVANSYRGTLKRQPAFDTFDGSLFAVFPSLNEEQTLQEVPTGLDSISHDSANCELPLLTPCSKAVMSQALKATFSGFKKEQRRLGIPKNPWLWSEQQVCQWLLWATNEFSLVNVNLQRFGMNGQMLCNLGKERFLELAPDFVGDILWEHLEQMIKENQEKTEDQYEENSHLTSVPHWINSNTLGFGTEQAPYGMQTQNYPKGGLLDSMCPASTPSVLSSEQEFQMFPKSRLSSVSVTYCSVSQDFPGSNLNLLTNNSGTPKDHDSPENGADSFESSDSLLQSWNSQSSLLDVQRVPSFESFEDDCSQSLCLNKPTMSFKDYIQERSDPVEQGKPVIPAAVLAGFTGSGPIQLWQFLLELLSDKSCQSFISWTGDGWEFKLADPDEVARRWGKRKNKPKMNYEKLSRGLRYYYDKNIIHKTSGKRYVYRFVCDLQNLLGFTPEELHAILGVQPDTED
# Summary of the method: as §1
# [4] = biological target: T4, SPDEF (Homo sapiens, UniProt O95238 1-335)
# T4 sequence: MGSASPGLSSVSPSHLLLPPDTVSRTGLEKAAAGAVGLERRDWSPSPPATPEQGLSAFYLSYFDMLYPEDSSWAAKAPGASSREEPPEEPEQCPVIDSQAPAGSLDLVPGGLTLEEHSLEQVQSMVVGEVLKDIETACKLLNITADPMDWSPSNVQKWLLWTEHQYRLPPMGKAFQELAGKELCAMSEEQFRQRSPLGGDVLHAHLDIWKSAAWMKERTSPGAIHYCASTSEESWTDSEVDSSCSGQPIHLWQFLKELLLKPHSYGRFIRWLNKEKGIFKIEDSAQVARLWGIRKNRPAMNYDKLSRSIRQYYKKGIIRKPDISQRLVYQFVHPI
# Summary of the method: as §1
# [5] = biological target: T5, ETV7 (Homo sapiens, UniProt Q9Y603 1-341)
# T5 sequence: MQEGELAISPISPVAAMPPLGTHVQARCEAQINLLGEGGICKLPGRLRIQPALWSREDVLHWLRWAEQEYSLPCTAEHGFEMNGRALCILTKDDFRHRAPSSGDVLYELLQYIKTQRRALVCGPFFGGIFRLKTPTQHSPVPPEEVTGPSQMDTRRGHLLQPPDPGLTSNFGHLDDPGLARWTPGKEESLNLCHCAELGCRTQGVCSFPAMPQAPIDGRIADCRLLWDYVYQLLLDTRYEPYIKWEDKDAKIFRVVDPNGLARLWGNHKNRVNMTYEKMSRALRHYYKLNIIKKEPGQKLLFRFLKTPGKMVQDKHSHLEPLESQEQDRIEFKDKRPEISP
# Summary of the method: as §1
# [6] = biological target: T6, ELF5 (Homo sapiens, UniProt Q9UKW6-2 1-255)
# T6 sequence: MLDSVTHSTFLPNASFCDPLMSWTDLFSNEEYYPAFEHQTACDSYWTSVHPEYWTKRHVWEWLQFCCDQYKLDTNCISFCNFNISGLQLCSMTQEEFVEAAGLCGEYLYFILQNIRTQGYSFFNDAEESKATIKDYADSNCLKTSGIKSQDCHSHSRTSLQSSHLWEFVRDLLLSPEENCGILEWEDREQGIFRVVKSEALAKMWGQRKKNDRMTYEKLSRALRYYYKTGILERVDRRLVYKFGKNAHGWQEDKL
# Summary of the method: as §1
# [7] = biological target: T7, ETV3 (Homo sapiens, UniProt P41162-2 1-143)
# T7 sequence: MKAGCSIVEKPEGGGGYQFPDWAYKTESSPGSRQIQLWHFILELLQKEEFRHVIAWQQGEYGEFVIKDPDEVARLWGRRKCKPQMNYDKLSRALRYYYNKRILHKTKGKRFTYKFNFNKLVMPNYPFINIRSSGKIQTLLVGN
# Summary of the method: as §1
# [8] = biological target: ETV6 (Homo sapiens, UniProt P41212 1-452)
# Summary of the method: as §1
# Sequence of ETV6 (P41212 whole entry): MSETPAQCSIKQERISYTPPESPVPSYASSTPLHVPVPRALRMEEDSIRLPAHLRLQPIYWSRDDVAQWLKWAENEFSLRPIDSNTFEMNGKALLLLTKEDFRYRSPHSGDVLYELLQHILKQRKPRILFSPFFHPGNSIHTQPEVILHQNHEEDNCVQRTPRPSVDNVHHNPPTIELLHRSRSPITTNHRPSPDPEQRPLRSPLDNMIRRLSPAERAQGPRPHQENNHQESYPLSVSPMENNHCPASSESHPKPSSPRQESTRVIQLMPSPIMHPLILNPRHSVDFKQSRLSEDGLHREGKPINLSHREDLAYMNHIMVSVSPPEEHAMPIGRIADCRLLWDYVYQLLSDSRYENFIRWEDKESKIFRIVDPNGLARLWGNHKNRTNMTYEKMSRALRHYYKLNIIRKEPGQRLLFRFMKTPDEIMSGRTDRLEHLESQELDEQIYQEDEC
Sequence,binding signal [1],binding signal [2],binding signal [3],binding signal [4],binding signal [5],binding signal [6],binding signal [7],binding signal [8]
TCTAGC,"1.35 fold enrichment (6-mer frequency, TF over GST control)","1.27 fold enrichment (6-mer frequency, TF over GST control)","1.3 fold enrichment (6-mer frequency, TF over GST control)","1.22 fold enrichment (6-mer frequency, TF over GST control)","1.36 fold enrichment (6-mer frequency, TF over GST control)","1.21 fold enrichment (6-mer frequency, TF over GST control)","1.32 fold enrichment (6-mer frequency, TF over GST control)","1.22 fold enrichment (6-mer frequency, TF over GST control)"
AAGATT,"1.1 fold enrichment (6-mer frequency, TF over GST control)","1.18 fold enrichment (6-mer frequency, TF over GST control)","1.18 fold enrichment (6-mer frequency, TF over GST control)","1.16 fold enrichment (6-mer frequency, TF over GST control)","1.16 fold enrichment (6-mer frequency, TF over GST control)","1.14 fold enrichment (6-mer frequency, TF over GST control)","1.14 fold enrichment (6-mer frequency, TF over GST control)","1.19 fold enrichment (6-mer frequency, TF over GST control)"
TCTGAA,"1.27 fold enrichment (6-mer frequency, TF over GST control)","1.15 fold enrichment (6-mer frequency, TF over GST control)","1.27 fold enrichment (6-mer frequency, TF over GST control)","1.23 fold enrichment (6-mer frequency, TF over GST control)","1.07 fold enrichment (6-mer frequency, TF over GST control)","1.07 fold enrichment (6-mer frequency, TF over GST control)","1.09 fold enrichment (6-mer frequency, TF over GST control)","1.16 fold enrichment (6-mer frequency, TF over GST control)"
CTACTT,"1.85 fold enrichment (6-mer frequency, TF over GST control)","1.84 fold enrichment (6-mer frequency, TF over GST control)","1.95 fold enrichment (6-mer frequency, TF over GST control)","1.79 fold enrichment (6-mer frequency, TF over GST control)","1.8 fold enrichment (6-mer frequency, TF over GST control)","2 fold enrichment (6-mer frequency, TF over GST control)","1.76 fold enrichment (6-mer frequency, TF over GST control)","2.02 fold enrichment (6-mer frequency, TF over GST control)"
CTATGC,"1.34 fold enrichment (6-mer frequency, TF over GST control)","1.52 fold enrichment (6-mer frequency, TF over GST control)","1.44 fold enrichment (6-mer frequency, TF over GST control)","1.49 fold enrichment (6-mer frequency, TF over GST control)","1.42 fold enrichment (6-mer frequency, TF over GST control)","1.33 fold enrichment (6-mer frequency, TF over GST control)","1.55 fold enrichment (6-mer frequency, TF over GST control)","1.33 fold enrichment (6-mer frequency, TF over GST control)"
ACAATC,"1.2 fold enrichment (6-mer frequency, TF over GST control)","1.14 fold enrichment (6-mer frequency, TF over GST control)","1.17 fold enrichment (6-mer frequency, TF over GST control)","1.16 fold enrichment (6-mer frequency, TF over GST control)","1.16 fold enrichment (6-mer frequency, TF over GST control)","1.19 fold enrichment (6-mer frequency, TF over GST control)","1.14 fold enrichment (6-mer frequency, TF over GST control)","1.12 fold enrichment (6-mer frequency, TF over GST control)"
GCTTTC,"1.28 fold enrichment (6-mer frequency, TF over GST control)","1.29 fold enrichment (6-mer frequency, TF over GST control)","1.24 fold enrichment (6-mer frequency, TF over GST control)","1.18 fold enrichment (6-mer frequency, TF over GST control)","1.31 fold enrichment (6-mer frequency, TF over GST control)","1.23 fold enrichment (6-mer frequency, TF over GST control)","1.25 fold enrichment (6-mer frequency, TF over GST control)","1.23 fold enrichment (6-mer frequency, TF over GST control)"
TTCAAC,"1.31 fold enrichment (6-mer frequency, TF over GST control)","1.16 fold enrichment (6-mer frequency, TF over GST control)","1.29 fold enrichment (6-mer frequency, TF over GST control)","1.28 fold enrichment (6-mer frequency, TF over GST control)","1.19 fold enrichment (6-mer frequency, TF over GST control)","1.27 fold enrichment (6-mer frequency, TF over GST control)","1.32 fold enrichment (6-mer frequency, TF over GST control)","1.19 fold enrichment (6-mer frequency, TF over GST control)"
TCCAAC,"1.2 fold enrichment (6-mer frequency, TF over GST control)","1.18 fold enrichment (6-mer frequency, TF over GST control)","1.25 fold enrichment (6-mer frequency, TF over GST control)","1.28 fold enrichment (6-mer frequency, TF over GST control)","1.32 fold enrichment (6-mer frequency, TF over GST control)","1.12 fold enrichment (6-mer frequency, TF over GST control)","1.2 fold enrichment (6-mer frequency, TF over GST control)","1.14 fold enrichment (6-mer frequency, TF over GST control)"
TAATAG,"1.24 fold enrichment (6-mer frequency, TF over GST control)","1.12 fold enrichment (6-mer frequency, TF over GST control)","1.2 fold enrichment (6-mer frequency, TF over GST control)","1.19 fold enrichment (6-mer frequency, TF over GST control)","1.2 fold enrichment (6-mer frequency, TF over GST control)","1.15 fold enrichment (6-mer frequency, TF over GST control)","1.15 fold enrichment (6-mer frequency, TF over GST control)","1.14 fold enrichment (6-mer frequency, TF over GST control)"
TTAGCA,"1.29 fold enrichment (6-mer frequency, TF over GST control)","1.26 fold enrichment (6-mer frequency, TF over GST control)","1.16 fold enrichment (6-mer frequency, TF over GST control)","1.23 fold enrichment (6-mer frequency, TF over GST control)","1.19 fold enrichment (6-mer frequency, TF over GST control)","1.15 fold enrichment (6-mer frequency, TF over GST control)","1.19 fold enrichment (6-mer frequency, TF over GST control)","1.25 fold enrichment (6-mer frequency, TF over GST control)"
ACGGAT,"1.11 fold enrichment (6-mer frequency, TF over GST control)","1.23 fold enrichment (6-mer frequency, TF over GST control)","1.3 fold enrichment (6-mer frequency, TF over GST control)","1.94 fold enrichment (6-mer frequency, TF over GST control)","1.13 fold enrichment (6-mer frequency, TF over GST control)","1.34 fold enrichment (6-mer frequency, TF over GST control)","1.3 fold enrichment (6-mer frequency, TF over GST control)","1.22 fold enrichment (6-mer frequency, TF over GST control)"
CCTTAA,"1.29 fold enrichment (6-mer frequency, TF over GST control)","1.44 fold enrichment (6-mer frequency, TF over GST control)","1.29 fold enrichment (6-mer frequency, TF over GST control)","1.44 fold enrichment (6-mer frequency, TF over GST control)","1.21 fold enrichment (6-mer frequency, TF over GST control)","1.44 fold enrichment (6-mer frequency, TF over GST control)","1.35 fold enrichment (6-mer frequency, TF over GST control)","1.26 fold enrichment (6-mer frequency, TF over GST control)"
TTGGTA,"1.21 fold enrichment (6-mer frequency, TF over GST control)","1.32 fold enrichment (6-mer frequency, TF over GST control)","1.23 fold enrichment (6-mer frequency, TF over GST control)","1.23 fold enrichment (6-mer frequency, TF over GST control)","1.23 fold enrichment (6-mer frequency, TF over GST control)","1.17 fold enrichment (6-mer frequency, TF over GST control)","1.18 fold enrichment (6-mer frequency, TF over GST control)","1.19 fold enrichment (6-mer frequency, TF over GST control)"
TTCCGG,"4.81 fold enrichment (6-mer frequency, TF over GST control)","5.36 fold enrichment (6-mer frequency, TF over GST control)","6 fold enrichment (6-mer frequency, TF over GST control)","6.57 fold enrichment (6-mer frequency, TF over GST control)","5.39 fold enrichment (6-mer frequency, TF over GST control)","8.59 fold enrichment (6-mer frequency, TF over GST control)","6.28 fold enrichment (6-mer frequency, TF over GST control)","6.93 fold enrichment (6-mer frequency, TF over GST control)"
